We go through 18 compounds from PubChem BioAssay.

The subject of test [1] is XIP peptide (Xip251-270) binding. Briefly: XIP fragment 251-270 binding compounds – biochemical, small-molecule microarray, fluorescence 635/667 nm, 0.1 µg/mL protein, primary screen (AID 1182). As to conditions: fluorescent protein binding, 635 nm, higher = more signal, called active from +8 up or from −8 down.
Another test concerns XIP peptide (Xip251-270). Briefly: compounds binding XIP fragment 251-270 – biochemical, small-molecule microarray, fluorescence 635/667 nm, 0.5 µg/mL protein, primary screen (AID 1183). As to conditions: fluorescence 635 nm, higher = more signal.
A short description of test [2]: blood-stage malaria parasite viability loss – strain 3D7, DAPI fluorescence, 100 nL, primary screen (AID 1184).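 Further: parasites grown inside human red blood cells in medium with human serum.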 As to conditions: P. falciparum 3D7 growth, 3 d, higher = more signal.
Test [3] has as its target Homeobox protein Hox-A13 (Mus musculus) (UniProt Q62424). Briefly: disruptors of Hoxa13 oligonucleotide interaction – biochemical, fluorescence polarization, labeled oligonucleotide, primary screen (AID 1185). As to conditions: Hoxa13:DNA binding, 15 min, higher = more signal, called active from +8 up or from −8 down.
The nature of test [4]: blockers of DNA damage checkpoint Chk1 activation – imaging, HeLa, hydroxyurea, phospho-Chk1 antibody, percent positive cells, primary screen (AID 1186). As to conditions: hydroxyurea-induced phospho-Chk1 immunofluorescence imaging, higher = more signal.
Test [5] can be described thus: blockers of DNA damage checkpoint Chk1 activation – imaging, HeLa, hydroxyurea, phospho-Chk1 nuclear intensity, primary screen (AID 1187). As to conditions: hydroxyurea-induced phospho-Chk1 immunofluorescence imaging, higher = more signal.

Calls of active or inactive are those of the source. Unless noted, how the calls were made is not given here.

Sequence of Homeobox protein Hox-A13 (Mus musculus) (Q62424 whole entry, looked up): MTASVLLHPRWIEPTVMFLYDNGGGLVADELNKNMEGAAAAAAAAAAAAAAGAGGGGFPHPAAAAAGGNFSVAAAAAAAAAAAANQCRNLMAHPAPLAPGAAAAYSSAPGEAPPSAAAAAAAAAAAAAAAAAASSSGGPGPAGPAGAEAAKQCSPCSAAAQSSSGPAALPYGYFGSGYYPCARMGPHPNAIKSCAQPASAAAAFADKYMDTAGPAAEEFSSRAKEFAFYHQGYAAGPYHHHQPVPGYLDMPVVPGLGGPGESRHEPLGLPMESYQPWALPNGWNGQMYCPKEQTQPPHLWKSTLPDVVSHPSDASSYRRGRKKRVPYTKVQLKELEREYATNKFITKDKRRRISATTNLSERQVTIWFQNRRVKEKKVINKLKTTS

For `C=C(COC)C(=O)CC[C@H](OC(=O)c1cccnc1)c1ccccc1OCCO`, the figures for the composite z-score (in test [1]; in the test on XIP peptide (Xip251-270)) were -0.0123 (inactive) and 0.444, respectively. For the same compound, the z-score in test [2] was -3.02; in test [3], -4.46 (inactive); in test [4] it was 0.735 (inactive); in test [5], 0.565 (inactive).
Take `C[C@H]1C2[C@H](Cc3ccccc3)NC(=O)[C@]23C(=O)N[C@H](Cc2ccccc2)C(=O)N[C@H](Cc2ccccc2)C(=O)NC/C=C/CCC/C=C/C3[C@@H]2O[C@]12C` (stereo partly drawn): the composite z-score in test [1] is 0.353 (inactive); with XIP peptide (Xip251-270), 0.518. Further, the z-score in test [2] is -1.71; in test [3] it was -5.67 (inactive); in test [4] it was 0.275 (inactive); in test [5], 0.371 (inactive).
Regarding `O=C1c2ccccc2[C@](Cc2ccccc2I)(C(=O)O)[C@H](c2ccc(CO)cc2)N1Cc1ccccc1C(F)(F)F`, the results for the composite z-score (in test [1]; with XIP peptide (Xip251-270)) were 0.185 (inactive) and 0.506, respectively. In addition, the z-score in test [2] is 0.33; in test [3], -5.85 (inactive); in test [4] it was -0.344 (inactive); in test [5] it was -0.572 (inactive).
Take `CC(C)C(=C=CC[C@H](O)c1ccccc1OCCO)CCO`: the composite z-score in test [1] is -0.393 (inactive); with XIP peptide (Xip251-270), 0.81. Moreover, the z-score in test [2] was -0.305; in test [3], -3.12 (inactive); in test [4], -0.106 (inactive); in test [5], 0.0237 (inactive).
As to `CC(c1ccccc1)C(O)C1C=CC2C(=O)N(c3ccccc3)C(=O)C2N1Nc1ccccc1F` (stereo not drawn), the values for the composite z-score (in test [1]; in the test with XIP peptide (Xip251-270)) were -0.093 (inactive) and 0.583, respectively. Besides, the z-score in test [2] is -0.436; in test [3], -1.51 (inactive); in test [4], -0.123 (inactive); in test [5], 0.104 (inactive).
Consider `CCCCC(=C=CC[C@H](O)c1ccccc1OCCO)C[C@H](O)c1cc(Cl)cc(Cl)c1O`, for which the results for the composite z-score (in test [1]; in the test with XIP peptide (Xip251-270)) were 0.776 (inactive) and 0.832, respectively. Also, the z-score in test [2] was -1.09; in test [3], -4.23 (inactive); in test [4] it was 0.0899 (inactive); in test [5], 1.23 (inactive).
In the case of `CCCCN1CC=CC23O[C@@H]4/C=C\CCCOC(=O)C4[C@H]2C(=O)N(C(C)CO)[C@@H]3C1=O` (stereo partly drawn), the composite z-score in test [1] is 0.502 (inactive); in the test on XIP peptide (Xip251-270), -0.269. Further, the z-score was 0.494 in test [2], -4.24 (inactive) in test [3], 0.166 (inactive) in test [4] and 0.711 (inactive) in test [5].
As for `CCCCCCCCCCC(O)C1C=CC2C(=O)N(c3ccccc3)C(=O)C2N1Nc1ccc([N+](=O)[O-])cc1` (stereo not drawn), the values for the composite z-score (in test [1]; in the test on XIP peptide (Xip251-270)) were 0.812 (inactive) and 0.801, respectively. In addition, the z-score is -0.338 in test [2], -2.71 (inactive) in test [3], 0.346 (inactive) in test [4] and -0.444 (inactive) in test [5].
In the case of `COCCOC(=O)N1C(=O)[C@@]2(c3cc(C#CCC(C(=O)OC)C(=O)OC)ccc31)[C@H](c1ccccc1OCCO)N1[C@H](c3ccccc3)[C@H](c3ccccc3)OC(=O)[C@H]1[C@@H]2C(=O)Nc1nc2ccccc2s1`, the values for the composite z-score (in test [1]; in the test on XIP peptide (Xip251-270)) were 0.83 (inactive) and 0.862, respectively. Besides, the z-score in test [2] was -1.53; in test [3] it was 3.51 (inactive); in test [4], -0.5 (inactive); in test [5], -0.31 (inactive).
As to `Cc1ccc(S(=O)(=O)N2CC(C(=O)O)=CCC2c2ccccc2)cc1` (stereo not drawn), the composite z-score in test [1] was 0.624 (inactive); in the test on XIP peptide (Xip251-270) it was 0.268. Also, the z-score in test [2] is -0.863; in test [3] it was -2.63 (inactive); in test [4], -0.557 (inactive); in test [5], -0.655 (inactive).
In the case of `CCCNC(=O)[C@@]1(C)c2ccccc2C(=O)N(C(C)C)[C@H]1c1ccc(CO)cc1`, the composite z-score is -0.358 (inactive) in test [1] and -0.395 with XIP peptide (Xip251-270). Further, the z-score is -1.46 in test [2], -3.3 (inactive) in test [3], -0.017 (inactive) in test [4] and -0.211 (inactive) in test [5].
For `O=C(N1CCCCC1)[C@]1(CCS(=O)(=O)c2ccccc2)N=C(c2ccc(OCCCO)cc2)O[C@@H]1c1ccccc1`, the results for the composite z-score (in test [1]; in the test on XIP peptide (Xip251-270)) were 1.29 (inactive) and 0.75, respectively. The z-score in test [2] is -2.79; in test [3], -5.68 (inactive); in test [4] it was -0.599 (inactive); in test [5] it was -1 (inactive).
`NC(=O)NCC#Cc1ccc2c(c1)[C@]1(C(=O)N2)[C@H](c2ccc(O)cc2)N2[C@H](c3ccccc3)[C@H](c3ccccc3)OC(=O)[C@H]2[C@@H]1C(=O)N1CCN(c2ncccn2)CC1`: the composite z-score in test [1] is 0.17 (inactive); in the test with XIP peptide (Xip251-270) it was 0.466. Further, the z-score is -0.136 in test [2], -1.61 (inactive) in test [3], 0.477 (inactive) in test [4] and 1.04 (inactive) in test [5].
Regarding `CCCCCCC#C[Si](O[C@H](c1ccccc1)c1cn([C@H](C)c2ccccc2)nn1)(C(C)C)C(C)C`, the composite z-score in test [1] was -0.131 (inactive); in the test with XIP peptide (Xip251-270), -0.012. Also, the z-score was 0.308 in test [2], 0.337 (inactive) in test [3], -0.341 (inactive) in test [4] and -0.487 (inactive) in test [5].
As to `CCOC(=O)C[C@H]1[C@H](OC(=O)c2ccccc2-c2ccccc2)[C@@H](NC(=O)c2ccc(-c3ccccc3)cc2)c2cc(OCCCO)ccc2N1C(=O)c1ccccc1`, the composite z-score is 0.788 (inactive) in test [1] and 0.79 with XIP peptide (Xip251-270). In addition, the z-score in test [2] is -1.43; in test [3], -1.95 (inactive); in test [4], -0.189 (inactive); in test [5], 0.151 (inactive).
`CC(C)(C)OC(=O)CC[C@]1(C(=O)NCC(O)CO)N=C(c2ccc(OCCCO)cc2)O[C@H]1c1ccccc1CN=[N+]=[N-]` (stereo partly drawn): the composite z-score in test [1] was 3.09 (inactive); with XIP peptide (Xip251-270) it was 0.878. The z-score was -0.121 in test [2], -5.33 (inactive) in test [3], -0.029 (inactive) in test [4] and 0.402 (inactive) in test [5].
As to `CN1C(=O)C2C(C1=O)C1C=C(c3ccc(CO)cc3)C2C(C2CC2)N1Cc1sc2ccccc2c1Cl` (stereo not drawn), the composite z-score in test [1] was 0.406 (inactive); in the test with XIP peptide (Xip251-270), 0.745. Besides, the z-score in test [2] was -1.9; in test [3], -3.23 (inactive); in test [4], 0.21 (inactive); in test [5], 0.442 (inactive).
Turning to `Cc1ccccc1/C=C/C=O`, the composite z-score in test [1] is 0.958 (inactive); with XIP peptide (Xip251-270), 0.532. For the same compound, the z-score in test [2] was -0.198; in test [3] it was -0.848 (inactive); in test [4], 0.133 (inactive); in test [5] it was 0.0525 (inactive).
